The record followed here is PubChem BioAssay (Tox21).

Experiment [1] can be described thus: qHTS RealTime-Glo MT Cell Viability Assay in HEK293 cells - 0 hour (AID 1224880). Further: top concentration of the series differs between compounds; nearly all actives have a fitted effect of over 45% in size. Summed up:
(§1)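 Kinetic, non-lysing viability readout. Seed HEK293 (600/well) with reagent, incubate 5 h at 37 C/5% CO2, pin 23 nL compound in DMSO, incubate at 37 C, read luminescence at 0, 8, 16, 24, 32, 40 h.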
(In general: In qHTS, concentration-response curves come from the screen itself.)

A short description of experiment [2]: A CellTox Green Cytotoxicity Assay to monitor cytotoxicity in HEK293 cells - 32 hour (AID 1224881). Further: nearly all actives have a fitted effect of over 40% in size. Further: potency means the concentration at half of the fitted maximal effect. Summed up:
(§2)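 Real-time, in one plate: 600 HEK293 cells/well with dead-cell DNA dye, pinned compound after 5 h, 37 C incubation over 40 h; viable cells give no appreciable fluorescence.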

Experiment [3] can be described thus: A CellTox Green Cytotoxicity Assay to monitor cytotoxicity in HepG2 cells - 0 hour (AID 1224882). Further: nearly all actives have a fitted effect of over 35% in size. Summed up:
(§3)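 Cytotoxicity was tracked as dead-cell DNA fluorescence in HepG2 cells treated with test compounds at 37 C; each time-point value comes from one kinetic series spanning 0, 8, 16, 24, 32 and 40 h.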

Experiment [4] can be described thus: A CellTox Green Cytotoxicity Assay to monitor cytotoxicity in HepG2 cells - 32 hour (AID 1224883). Further: nearly all actives have a fitted effect of over 50% in size. Further: potency means the concentration at half of the fitted maximal effect. Summed up:
as §3

Experiment [5] is described as follows: A CellTox Green Cytotoxicity Assay to monitor cytotoxicity in HEK293 cells - 8 hour (AID 1224884). Further: nearly all actives have a fitted effect of over 35% in size. Summed up:
as §2

Experiment [6] can be described thus: qHTS RealTime-Glo MT Cell Viability Assay in HepG2 cells - 16 hour (AID 1224885). Further: nearly all actives have a fitted effect of over 50% in size. Further: potency means the concentration at half of the fitted maximal effect. The method, boiled down:
(§4)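 Cells + NanoLuc/prosubstrate dispensed (600 cells/well) → 5 h at 37 C/5% CO2 → compounds in DMSO transferred → 40 h incubation at 37 C, luminescence read at 0, 8, 16, 24, 32, 40 h.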

The nature of experiment [7]: qHTS RealTime-Glo MT Cell Viability Assay in HEK293 cells - 24 hour (AID 1224886). Further: nearly all actives have a fitted effect of over 50% in size. Further: potency means the concentration at half of the fitted maximal effect. The method, boiled down: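 Tox21 10K qHTS, HEK293, 600 cells/well, RealTime-Glo reagent co-dispensed with cells; 5 h preincubation, compound by pintool, 37 C, luminescence at 0–40 h.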
Experiment [8] is described as follows: qHTS RealTime-Glo MT Cell Viability Assay in HEK293 cells - 8 hour (AID 1224887). Further: nearly all actives have a fitted effect of over 50% in size. Further: potency means the concentration at half of the fitted maximal effect. Summed up:
as §1

Experiment [9] can be described thus: qHTS RealTime-Glo MT Cell Viability Assay in HepG2 cells - 0 hour (AID 1224889). Further: nearly all actives have a fitted effect of over 50% in size. Further: potency means the concentration at half of the fitted maximal effect. The method, boiled down: as §4
A short description of experiment [10]: A CellTox Green Cytotoxicity Assay to monitor cytotoxicity in HepG2 cells - 8 hour (AID 1224890). Further: nearly all actives have a fitted effect of over 45% in size. Further: potency means the concentration at half of the fitted maximal effect. The method, boiled down: as §3
The nature of experiment [11]: qHTS assay to identify small molecule antagonists of the estrogen receptor alpha (ER-alpha) signaling pathway using the BG1 cell line in the presence of 0.1 nM 17-beta-estradiol - cell viability counter screen (AID 1259241). Further: nearly all actives have a fitted effect of over 40% in size. Further: potency means the concentration at half of the fitted maximal effect. The method, boiled down: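 VM7Luc4E2 cells (endogenous full-length ER-alpha, 4xERE-luciferase), cultured 5 days in charcoal-stripped serum, exposed to compounds with 0.1 nM 17beta-estradiol (final) for 22 hr at 37C. Viability read in same wells as live-cell protease fluorescence after 30 min.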

Experiment [12] can be described thus: qHTS assay to identify small molecule antagonists of the androgen receptor (AR) signaling pathway using the MDA cell line in the presence of 0.5 nM R1881 - cell viability counter screen (AID 1259242). Further: nearly all actives have a fitted effect of over 45% in size. Further: potency means the concentration at half of the fitted maximal effect. Summed up:
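Cells seeded at 3,000/well and allowed 5 hr at 37C, 0% CO2 before compound transfer and R1881 (0.5 nM final) addition; 16 hr later, live-cell protease fluorescence indicated cytotoxicity.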

Experiment [13] concerns the target Estrogen receptor (Homo sapiens) (UniProt P03372). The experiment is described as follows: qHTS assay to identify small molecule antagonists of the estrogen receptor alpha (ER-alpha) signaling pathway using the BG1 cell line in the presence of 0.1 nM 17-beta-estradiol (AID 1259244). Further: nearly all actives have a fitted effect of over 50% in size. Summed up: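 Luciferase signal from VM7Luc4E2 ERE-reporter cells, co-dosed with test compound and 0.1 nM final 17beta-estradiol for 22 h, read with ONE-Glo.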

Experiment [14] is described as follows: qHTS assay to identify small molecule phospholipidosis (PLD) inducers (AID 1259344; active means well fitted curve in the direction sought with a large enough effect; an effect the other way counts as inactive or inconclusive). Summed up: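 Read-out is LipidTOX Red fluorescence (ex 595/em 615) imaged in HepG2 cells after 24 h compound exposure at 37 C, with Hoechst nuclear counterstain (ex 352/em 461) allowing per-cell normalisation.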
Experiment [15] in a line: qHTS assay to identify small molecule HDAC inhibitors (AID 1259364).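 Further: wild-type HCT-116 cells with endogenous class I/II HDAC activity; top concentration of the series differs between compounds; nearly all actives have a fitted effect of over 45% in size.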 Summed up:
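HCT-116 wt cells, 1,500/well, overnight attach. Compounds (DMSO) 2 h, 37 °C. HDAC-Glo I/II, 30 min RT. Luminescence.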

Experiment [16] is described as follows: qHTS assay to identify small molecule HDAC inhibitors - cell viability counter screen (AID 1259365). Summed up: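 Wild-type HCT-116 cells, 1,500/well, cultured overnight, then compound-treated 2 h at 37 C. Viability measured as ATP luminescence with CellTiter-Glo after 30 min at room temperature.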
A short description of experiment [17]: qHTS assay to identify small molecule agonists of the sonic hedgehog signaling (Shh) pathway - cell viability counter screen (AID 1259366). Further: nearly all actives have a fitted effect of over 50% in size. Further: potency means the concentration at half of the fitted maximal effect. Summed up: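 NIH/3T3-derived Gli1-Luc reporter cells, 2,000 per well, received compound after 4 h and were treated about 23 h at 37C. Viability measured in the same wells by CellTiter-Fluor fluorescence after 1 h.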
Experiment [18] can be described thus: qHTS assay to identify small molecule antagonists of the sonic hedgehog signaling (Shh) pathway - cell viability counter screen (AID 1259367). Further: nearly all actives have a fitted effect of over 55% in size. Further: potency means the concentration at half of the fitted maximal effect. The method, boiled down: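 Fluorescence read-out (CellTiter-Fluor, 1 hr at 37C) taken after 23 hr compound treatment of 3T3 Gli1-Luc cells stimulated with conditioned medium. Cells were seeded at 2,000 per well and pre-incubated 4 hr.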

A short description of experiment [19]: A CellTox Green Cytotoxicity Assay to monitor cytotoxicity in HEK293 cells - 16 hour (AID 1224888). Further: nearly all actives have a fitted effect of over 35% in size. Summed up:
as §2

The target of experiment [20] is Androgen receptor (Homo sapiens) (UniProt P10275). Briefly: qHTS assay to identify small molecule antagonists of the androgen receptor (AR) signaling pathway using the MDA cell line in the presence of 0.5 nM R1881 (AID 1259243). The method, boiled down:
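Luminescence from an AR/GR-responsive MMTV-luciferase construct in MDA-kb2 breast carcinoma cells, read 30 min after ONE-Glo, following 16 hr co-treatment with compounds and 0.5 nM R1881.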

Where “and” joins values, the source holds several entries; their conditions need not be identical. Equal values may be shown once. Inconclusive results are not listed. Where a structure was tested more than once in an assay, its records may differ in their call. Calls of active or inactive are those of the source. Unless noted, the call rests on the fitted dose curve; in most records, active means well fitted curve in the direction sought with a large enough effect in the repeat runs; inconclusive means weak or mixed curves; inactive means no such curve, though single readings can be large; an effect the other way counts as inactive or inconclusive.

Sequence of Androgen receptor (Homo sapiens) (P10275 whole entry, looked up): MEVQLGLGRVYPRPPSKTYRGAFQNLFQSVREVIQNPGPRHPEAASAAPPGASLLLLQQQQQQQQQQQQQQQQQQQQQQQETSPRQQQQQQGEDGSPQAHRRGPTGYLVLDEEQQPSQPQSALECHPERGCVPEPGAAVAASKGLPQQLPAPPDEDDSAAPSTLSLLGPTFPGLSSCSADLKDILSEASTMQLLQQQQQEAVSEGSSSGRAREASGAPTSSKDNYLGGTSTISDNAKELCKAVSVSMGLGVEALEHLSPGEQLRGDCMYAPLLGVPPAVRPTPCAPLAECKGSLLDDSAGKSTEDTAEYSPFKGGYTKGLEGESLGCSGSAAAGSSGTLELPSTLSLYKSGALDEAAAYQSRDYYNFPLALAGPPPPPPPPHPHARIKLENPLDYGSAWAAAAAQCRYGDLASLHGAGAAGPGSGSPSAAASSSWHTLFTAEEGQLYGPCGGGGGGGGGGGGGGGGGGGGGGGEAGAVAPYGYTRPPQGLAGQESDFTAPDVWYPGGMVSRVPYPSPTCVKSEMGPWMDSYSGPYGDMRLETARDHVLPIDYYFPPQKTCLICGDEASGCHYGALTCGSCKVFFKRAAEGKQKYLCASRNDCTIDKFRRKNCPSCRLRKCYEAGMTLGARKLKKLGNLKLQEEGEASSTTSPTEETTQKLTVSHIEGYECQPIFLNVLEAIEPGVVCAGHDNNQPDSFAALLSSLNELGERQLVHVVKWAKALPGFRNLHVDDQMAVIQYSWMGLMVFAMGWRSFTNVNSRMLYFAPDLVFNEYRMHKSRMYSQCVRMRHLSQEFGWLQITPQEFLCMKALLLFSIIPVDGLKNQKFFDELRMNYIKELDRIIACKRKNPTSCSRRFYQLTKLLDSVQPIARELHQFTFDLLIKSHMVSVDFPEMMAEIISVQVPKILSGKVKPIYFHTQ
Sequence of Estrogen receptor (Homo sapiens) (P03372 whole entry, looked up): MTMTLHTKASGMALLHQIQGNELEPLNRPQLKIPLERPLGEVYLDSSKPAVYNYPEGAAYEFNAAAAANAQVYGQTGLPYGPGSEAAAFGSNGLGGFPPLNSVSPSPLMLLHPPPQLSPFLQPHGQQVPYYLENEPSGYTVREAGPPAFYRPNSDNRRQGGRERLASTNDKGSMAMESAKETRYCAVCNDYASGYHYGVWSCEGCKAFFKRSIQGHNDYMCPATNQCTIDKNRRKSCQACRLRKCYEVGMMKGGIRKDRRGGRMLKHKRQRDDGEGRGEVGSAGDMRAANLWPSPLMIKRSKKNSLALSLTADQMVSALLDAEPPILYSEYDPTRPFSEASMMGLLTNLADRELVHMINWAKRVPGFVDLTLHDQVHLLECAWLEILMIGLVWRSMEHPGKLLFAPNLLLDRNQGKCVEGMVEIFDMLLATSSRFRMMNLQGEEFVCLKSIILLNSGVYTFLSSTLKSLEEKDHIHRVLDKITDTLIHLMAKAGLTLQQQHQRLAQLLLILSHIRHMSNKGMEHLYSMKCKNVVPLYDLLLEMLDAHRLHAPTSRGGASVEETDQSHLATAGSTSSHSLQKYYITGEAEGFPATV

For the compound `CCC(C)(C)c1ccc(O)cc1`, the Potency entry in experiment [1], in [3], in [5], in experiment [6], in experiment [7] and in experiment [8] was “inactive” each time. The Potency result in [9], in experiment [11], in experiment [12], in [13], in experiment [15] and in experiment [17] was “inactive” throughout. Moreover, the Potency result in experiment [18] is “inactive”. For the same compound, the Potency in experiment [2] was 49.5 µM (active) and 43.6 µM (active); in experiment [4], 44.1 µM (active) and 38.9 µM (active) and 21.3 µM (active); in experiment [10] it was “inactive and 43.6 µM (active)”. In addition, the outcome in experiment [14] and in [16] was inactive.
Consider `C=C(C)[C@H]1Cc2c(ccc3c2O[C@@H]2COc4cc(OC)c(OC)cc4[C@@H]2C3=O)O1`, for which the Potency entry in experiment [1], in experiment [2], in experiment [3], in [5], in experiment [19] and in experiment [9] was “inactive” throughout. Further, the Potency result in [10] and in [15] was “inactive” each time. For the same compound, the Potency was 31.3 µM (active) and 27.5 µM (active) in experiment [6]; 62.5 nM (active) and 12.3 nM (active) and 47.7 nM (active) in experiment [7]; 249 nM (active) and 219 nM (active) and 60.1 nM (active) in [8]; 0.0486 µM (active) in [11]; 78 nM (active) and 54.5 nM (active) and 106 nM (active) in experiment [12]; 31 nM (active) and 19.3 nM (active) and 47.3 nM (active) in [20]. Moreover, the Potency was 24.7 µM (active) and inactive in experiment [17]; 22 µM (active) and 6.11 µM (active) in [18]. The compound was called inactive in experiment [14] and in experiment [16].
On to `c1ccc(NNc2ccccc2)cc1`, for which the Potency result in [1], in experiment [3], in experiment [4], in experiment [5], in experiment [6] and in experiment [7] was “inactive” in each case. In addition, the Potency result in experiment [8], in [19], in experiment [10], in experiment [11], in [12] and in [17] was “inactive” throughout. Moreover, the Potency result in [18] is “inactive”. For the same compound, the Potency in [2] was 24.5 µM (active); in experiment [9], “inactive and 43.6 µM (active)”. Further, the compound was called inactive in experiment [16].
`Oc1ccc(-c2ccccc2)cc1`: the Potency entry in experiment [1], in [3], in [5], in [6], in [19] and in [9] was “inactive” in each case. Further, the Potency result in [10], in experiment [11], in experiment [12], in experiment [13], in experiment [15] and in experiment [18] was “inactive” in each case. Besides, the Potency is 24.2 µM (active) and inactive in experiment [2]; “inactive and 49 µM (active)” in [4]; 21.9 µM (active) in experiment [7]. Further, the compound was called inactive in [16].
Take `CCC(C)c1ccc(O)cc1` (stereo not drawn): the Potency entry in experiment [1], in [3], in experiment [6], in experiment [7], in experiment [8] and in experiment [9] was “inactive” each time. The Potency result in experiment [10], in [11], in experiment [12], in experiment [17] and in [18] was “inactive” each time. Moreover, the Potency in [2] and in [4] was 43.6 µM (active) throughout. In addition, the outcome in [16] was inactive.
`CCOC(=S)S`: the Potency result in experiment [1], in experiment [2], in experiment [3], in experiment [4], in experiment [5] and in experiment [6] was “inactive” throughout. Also, the Potency result in experiment [7], in experiment [8], in experiment [19], in experiment [9], in experiment [10] and in experiment [11] was “inactive” each time. Also, the Potency entry in [12] is “inactive”. For the same compound, the outcome in [16] was inactive. For the same compound, the Potency is 38.6 µM (active) and 20.6 µM (active) in [17]; 30.6 µM (active) and 25.9 µM (active) in experiment [18].
